Source: PubChem BioAssay
Active and inactive are the calls of the source. Unless noted, how the calls were made is not given here.

Tests used:
[1] = anti-His antibody binders, primary screen, artefact control for SMM control protein annotation, biochemical, small-molecule microarray, 635 nm fluorescence (AID 1128); conditions: anti-His Alexa647 antibody binding, higher = more signal;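 further: score merges feature fluorescence with signal-to-noise for each printed compound spot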
[2] = tested on: Human papillomavirus type 1a E7 protein (residues 1-88); test: HPV1a E7 small-molecule binders, primary screen, biochemical, small-molecule microarray, residues 1-88, 635 nm (AID 1129); conditions: small-molecule microarray binding, fluorescence 635 nm; higher = more signal
[3] = molecular target: Focal adhesion kinase 1 (Homo sapiens) (UniProt Q05397); test: small-molecule microarray binders of FAK, primary screen, biochemical, 635/667 nm fluorescence, BSA, DTT (AID 1130); conditions: PTK2 binding, 635 nm fluorescence, higher = more signal;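 further: composite of spot emission at 667 nm and signal to noise over triplicate slides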
[4] = tested on: Fibrinogen (Alexa647-labelled); test: fibrinogen binders on compound microarrays, profiling panel, artefact control for SMM control-protein annotation, biochemical, small-molecule microarray, 635/667 nm fluorescence (AID 1131); conditions: fibrinogen-A647 binding fluorescence, higher = more signal;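 further: z-score merges 667 nm fluorescence with per-spot signal-to-noise over triplicate slides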
[5] = molecular target: Follistatin (Homo sapiens) (UniProt P19883); test: follistatin binders on small-molecule microarrays, primary screen, biochemical, small-molecule microarray, 635/667 nm fluorescence (AID 1132); conditions: FST binding, 635 nm fluorescence, higher = more signal
[6] = molecular target: Fibroblast growth factor 2 (Homo sapiens) (UniProt P09038); test: FGF2 binders on small-molecule microarrays, primary screen, biochemical, small-molecule microarray, 635/667 nm fluorescence (AID 1133); conditions: small-molecule microarray binding, FGF2, fluorescence 635/667; higher = more signal
[7] = mitochondrial membrane potential change in A549 cells, profiling panel, cell-based, JC-1 fluorescence, basal, 24 h, 100 nL (AID 1138); conditions: higher = more signal;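 further: A549 lung adenocarcinoma cells under basal conditions with no added stimulus; test concentration not given here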
Lefty1 = Lefty1 binders on small-molecule microarrays, primary screen, biochemical, small-molecule microarray, 635/667 nm fluorescence (AID 1139); conditions: small-molecule microarray binding, fluorescence 635/667; higher = more signal
[8] = tested on: wheat germ agglutinin (Triticum aestivum), Alexa647-labelled; test: wheat germ agglutinin binders on compound microarrays, profiling panel, artefact control for SMM control-protein annotation, biochemical, small-molecule microarray, 635/667 nm fluorescence (AID 1140); conditions: WGA-A647 binding, 635 nm fluorescence, higher = more signal;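 further: score merges 667 nm feature emission with signal to noise over triplicate slides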
[9] = molecular target: Luciferin 4-monooxygenase (Photinus pyralis) (UniProt P08659); test: firefly luciferase enzyme inhibitors, primary screen, biochemical, luminescence, purified enzyme, 2006 set (AID 1141); conditions: SteadyGlo luminescence, 30 min, higher = more signal, called active from +8 up or from −8 down;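 further: cell-free assay with purified firefly luciferase at 100 ng per well in PBS; test concentration not given here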
[10] = tested on: Wnt5a (protein binding on small-molecule microarray); test: Wnt5a binders on small-molecule microarray, primary screen, biophysical, 635/667 nm fluorescence (AID 1142); conditions: 635 nm fluorescence, higher = more signal;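 further: fluorescence read at 667 nm with signal to noise per printed feature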
[11] = cell viability in Huh7 cells, primary screen, cytotoxicity control for HCV replication inhibitor project, CellTiter-Glo luminescence, basal, 48 h (AID 1143); conditions: Huh7 HCV replicon, higher = more signal, called active from +8 up or from −8 down;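 further: Huh7 hepatoma cells carrying a hepatitis C replication reporter with no stimulus; test concentration not given here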
[12] = P. aeruginosa biofilm formation inhibitors, primary screen, PAO1 strain, BacTiter-Glo luminescence, LB-PBS (AID 1144); conditions: 12 h, higher = more signal
[13] = CREB reporter modulators without forskolin, primary screen, cell-based, PC12, CRE-LacZ reporter, unstimulated (AID 1145); conditions: no forskolin, luminescence, 4.5 h, higher = more signal, called active from +8 up or from −8 down
[14] = CREB reporter modulators under forskolin, primary screen, cell-based, PC12, CRE-LacZ reporter, forskolin-stimulated (AID 1146); conditions: luminescence, 4.5 h, higher = more signal, called active from +8 up or from −8 down;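 further: PC12 cells with 6xCRE LacZ reporter stimulated by forskolin 10 µM; beta-galactosidase reporter signal reflecting CREB driven transcription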
[15] = molecular target: Streptavidin (Streptomyces avidinii) (UniProt P22629); test: streptavidin binders on small-molecule microarray, primary screen, artefact control for SMM compound annotation, biophysical, 635/667 nm fluorescence (AID 1147); conditions: streptavidin binding, higher = more signal;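 further: signal reflects streptavidin binding to arrayed compounds as a control protein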
[16] = small-molecule binders of probe aInhba, primary screen, biochemical, small-molecule microarray, 635/667 nm fluorescence (AID 1148); conditions: higher = more signal;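 further: score merges 667nm spot fluorescence with signal-to-noise for antibody binding to printed compounds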
Torsin-1A (Homo sapiens) [17] = molecular target: Torsin-1A (Homo sapiens) (UniProt O14656); test: torsin A binders from cell lysate, primary screen, small-molecule microarray, wild-type, 635/667 nm (AID 1149); conditions: COS7 hTOR1A-WT lysate, 635 nm fluorescence, higher = more signal
Torsin-1A (Homo sapiens) [18] = molecular target: Torsin-1A (Homo sapiens) (UniProt O14656); test: small-molecule binders of mutant TOR1A in lysate, primary screen, cell lysate, small-molecule microarray, COS7 lysate, 635/667 nm fluorescence (AID 1150); conditions: COS7 hTOR1A mutant lysate, 635 nm fluorescence, higher = more signal;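 further: score pools 667 nm emission and signal to noise measuring lysate protein binding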
[19] = tested on: Sonic hedgehog protein (Shh); test: small-molecule binders of Shh protein, primary screen, biochemical, small-molecule microarray, 635/667 nm fluorescence (AID 1151); conditions: small-molecule microarray binding, 635 nm fluorescence; higher = more signal;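 further: Shh protein binding to compounds spotted on small-molecule microarray slides; score combines spot fluorescence intensity with signal-to-noise across triplicate slides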

Chain of Focal adhesion kinase 1 (Homo sapiens) (Q05397 whole entry, looked up): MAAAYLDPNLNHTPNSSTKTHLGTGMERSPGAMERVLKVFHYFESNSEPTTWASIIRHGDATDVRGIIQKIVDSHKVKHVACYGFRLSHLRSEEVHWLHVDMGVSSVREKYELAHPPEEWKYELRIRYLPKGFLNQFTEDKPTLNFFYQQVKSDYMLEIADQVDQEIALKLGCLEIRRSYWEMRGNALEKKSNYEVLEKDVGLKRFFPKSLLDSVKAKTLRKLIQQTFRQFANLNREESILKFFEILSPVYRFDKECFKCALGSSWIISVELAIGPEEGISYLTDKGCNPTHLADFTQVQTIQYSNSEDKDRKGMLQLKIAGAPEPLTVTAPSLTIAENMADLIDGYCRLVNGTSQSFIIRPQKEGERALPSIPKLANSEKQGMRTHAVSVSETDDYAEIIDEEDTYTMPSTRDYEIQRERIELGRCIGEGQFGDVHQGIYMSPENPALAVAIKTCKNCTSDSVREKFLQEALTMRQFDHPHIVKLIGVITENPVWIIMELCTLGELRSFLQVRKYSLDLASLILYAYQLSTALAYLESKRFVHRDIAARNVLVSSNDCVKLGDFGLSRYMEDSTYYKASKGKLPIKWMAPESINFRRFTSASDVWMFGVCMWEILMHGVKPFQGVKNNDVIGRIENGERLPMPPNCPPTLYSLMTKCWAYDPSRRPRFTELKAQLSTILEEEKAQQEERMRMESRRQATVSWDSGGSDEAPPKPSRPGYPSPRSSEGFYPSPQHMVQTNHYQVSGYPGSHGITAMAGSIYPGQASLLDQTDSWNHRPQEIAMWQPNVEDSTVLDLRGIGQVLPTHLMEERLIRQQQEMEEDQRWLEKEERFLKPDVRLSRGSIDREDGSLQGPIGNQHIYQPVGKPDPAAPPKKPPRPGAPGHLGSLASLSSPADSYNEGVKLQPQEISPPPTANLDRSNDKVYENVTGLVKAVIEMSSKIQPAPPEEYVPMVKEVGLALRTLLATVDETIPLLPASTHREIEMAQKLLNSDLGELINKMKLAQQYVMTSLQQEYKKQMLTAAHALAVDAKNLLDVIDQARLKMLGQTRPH
Chain of Torsin-1A (Homo sapiens) (O14656 whole entry, looked up): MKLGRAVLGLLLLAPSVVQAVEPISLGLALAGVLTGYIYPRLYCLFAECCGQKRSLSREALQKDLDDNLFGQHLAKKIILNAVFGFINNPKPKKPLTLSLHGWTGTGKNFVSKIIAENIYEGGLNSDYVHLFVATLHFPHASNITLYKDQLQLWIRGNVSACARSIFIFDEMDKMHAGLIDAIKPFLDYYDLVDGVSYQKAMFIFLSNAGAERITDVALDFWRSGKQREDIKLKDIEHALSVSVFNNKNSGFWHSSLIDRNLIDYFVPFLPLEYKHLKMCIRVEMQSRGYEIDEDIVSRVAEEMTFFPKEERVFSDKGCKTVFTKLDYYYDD
Chain of Streptavidin (Streptomyces avidinii) (P22629 whole entry, looked up): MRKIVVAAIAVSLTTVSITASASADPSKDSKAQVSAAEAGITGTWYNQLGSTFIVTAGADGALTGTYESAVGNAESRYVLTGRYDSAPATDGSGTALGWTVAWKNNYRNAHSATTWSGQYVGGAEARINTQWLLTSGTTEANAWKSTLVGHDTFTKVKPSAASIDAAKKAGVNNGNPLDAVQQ
Chain of Fibroblast growth factor 2 (Homo sapiens) (P09038 whole entry, looked up): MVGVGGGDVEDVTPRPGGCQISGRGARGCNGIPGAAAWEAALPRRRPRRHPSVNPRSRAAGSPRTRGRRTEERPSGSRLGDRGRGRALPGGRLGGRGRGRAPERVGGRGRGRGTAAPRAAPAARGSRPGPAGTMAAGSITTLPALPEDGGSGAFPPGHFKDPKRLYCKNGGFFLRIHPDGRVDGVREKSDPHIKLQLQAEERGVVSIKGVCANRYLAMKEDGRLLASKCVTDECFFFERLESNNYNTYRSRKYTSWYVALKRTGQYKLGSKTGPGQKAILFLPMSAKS
Chain of Follistatin (Homo sapiens) (P19883 whole entry, looked up): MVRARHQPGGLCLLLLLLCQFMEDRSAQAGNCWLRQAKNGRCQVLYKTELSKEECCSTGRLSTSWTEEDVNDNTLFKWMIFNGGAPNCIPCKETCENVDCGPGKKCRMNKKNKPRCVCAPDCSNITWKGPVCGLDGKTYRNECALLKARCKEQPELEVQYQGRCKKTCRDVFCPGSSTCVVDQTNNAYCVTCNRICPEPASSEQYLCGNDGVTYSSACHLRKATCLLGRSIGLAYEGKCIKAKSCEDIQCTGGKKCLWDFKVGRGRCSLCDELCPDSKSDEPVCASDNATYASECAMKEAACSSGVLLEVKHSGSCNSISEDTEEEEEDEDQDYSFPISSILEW
Chain of Luciferin 4-monooxygenase (Photinus pyralis) (P08659 whole entry, looked up): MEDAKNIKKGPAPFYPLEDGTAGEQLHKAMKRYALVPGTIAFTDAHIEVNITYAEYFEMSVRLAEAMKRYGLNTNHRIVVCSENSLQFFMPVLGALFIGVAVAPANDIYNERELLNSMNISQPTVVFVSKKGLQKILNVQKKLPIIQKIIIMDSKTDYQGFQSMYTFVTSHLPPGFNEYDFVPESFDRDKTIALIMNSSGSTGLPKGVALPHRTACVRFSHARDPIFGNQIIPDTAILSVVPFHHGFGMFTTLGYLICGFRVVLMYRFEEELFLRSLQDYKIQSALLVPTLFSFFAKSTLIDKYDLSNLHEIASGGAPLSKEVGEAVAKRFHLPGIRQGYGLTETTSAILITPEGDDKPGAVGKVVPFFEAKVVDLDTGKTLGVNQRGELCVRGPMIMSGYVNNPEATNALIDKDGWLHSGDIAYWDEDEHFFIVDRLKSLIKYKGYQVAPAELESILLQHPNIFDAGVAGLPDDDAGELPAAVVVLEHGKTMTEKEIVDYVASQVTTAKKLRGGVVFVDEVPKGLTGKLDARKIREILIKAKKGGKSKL

Structure (SMILES)	composite z-score [1]	composite z-score [2]	composite z-score [3]	composite z-score [4]	composite z-score [5]	composite z-score [6]	z-score [7]	composite z-score (Lefty1)	composite z-score [8]	z-score [9]	composite z-score [10]	z-score [11]	z-score [12]	z-score [13]	z-score [14]	composite z-score [15]	composite z-score [16]	composite z-score (Torsin-1A (Homo sapiens) [17])	composite z-score (Torsin-1A (Homo sapiens) [18])	composite z-score [19]
Cc1ccc(S[C@]2(C(=O)NCc3ccccc3)CC(=O)N(Cc3cc(C(F)(F)F)cc(C(F)(F)F)c3)[C@@H]2c2ccc(CO)cc2I)cc1	-1.1	-0.774	0.438	-0.885	-1.18	-1.45	1.61	-1.25	-0.799	-0.461 (inactive)	-0.309	-1.24 (inactive)	-0.314 (inactive)	0.479 (inactive)	0.279 (inactive)	-0.649	-0.0523	-0.199	-0.298	-0.757
COC(=O)[C@@]1(Cc2ccc(F)cc2)[C@H]2c3cc(C(=O)N4CCCC4)n(CC4CC4)c3C[C@H]2CN1C(=O)c1ccccc1	2.46	1.28	0.467	1.03	1.26	0.107	0.699	-0.39	0.718	1.35 (inactive)	0.0479	-2.61 (inactive)	0.197 (inactive)	0.972 (inactive)	-0.451 (inactive)	1.86	0.74	0.111	1.03	0.377
CN1C(=O)C2C(C1=O)C1C=C(CCCO)C2C(c2cccs2)N1Cc1cc2c(cc1Br)OCO2 (stereo not given)	1.12	1.22	1.07	1.04	1.35	0.502	0.903	0.265	1.17	-1.48 (inactive)	0.418	-1.8 (inactive)	0.482 (inactive)	-0.374 (inactive)	-0.101 (inactive)	2.27	0.233	1.5	1.95	0.162
CCOC(=O)C[C@H]1[C@H](OC(=O)c2ccc(-c3ccccc3)cc2)[C@@H](NC(=O)CC(C)C)c2cc(OCCCO)ccc2N1C(=O)c1ccccc1	0.281	0.453	0.513	0.252	0.249	0.376	1.23	0.369	0.0794	-0.228 (inactive)	0.121	-0.092 (inactive)	0.0804 (inactive)	0.469 (inactive)	-0.375 (inactive)	0.216	-0.0963	-0.477	0.289	1.03
CCOC(=O)C1=C[C@@H](C(C)(C)C)N(S(=O)(=O)c2ccc(C)cc2)[C@H]1c1ccc(C)cc1	0.505	1.16	-0.115	0.958	1.29	0.949	4.52	1.12	0.764	0.715 (inactive)	0.514	-5 (inactive)	0.311 (inactive)	-0.0137 (inactive)	-0.1 (inactive)	1.35	0.0857	0.392	0.361	1.7
COCCOC(=O)N1C(=O)[C@@]2(c3cc(C#CCC(C(=O)OC)C(=O)OC)ccc31)[C@H](C(=O)NC[C@H](O)c1ccccc1)[C@H]1C(=O)O[C@H](c3ccccc3)[C@H](c3ccccc3)N1[C@@H]2c1ccc(OCCO)cc1	1.02	1.19	0.427	0.891	1.4	1.58	-1.58	1.32	0.309	-0.997 (inactive)	-0.157	-1.01 (inactive)	0.366 (inactive)	0.895 (inactive)	-0.102 (inactive)	0.688	-0.0804	-0.012	0.367	1.69
CCCCC(=O)N(CCN1CCOCC1)[C@@H]1CC(C(=O)NCCO)=C[C@H](Oc2c(I)cc(CO)cc2OC)[C@H]1O	0.438	0.358	-0.444	-0.0237	0.328	0.902	0.809	0.612	0.0626	-0.658 (inactive)	-0.0408	0.0643 (inactive)	-0.141 (inactive)	1.4 (inactive)	-1.19 (inactive)	-0.0538	-0.253	0.314	-0.0203	0.655
COCCOC(=O)N1C(=O)[C@@]2(c3ccccc31)[C@H](c1ccccc1OCCO)N1[C@H](c3ccccc3)[C@H](c3ccccc3)OC(=O)[C@H]1[C@@H]2C(N)=O	1.93	1.18	0.502	0.955	1.4	1.57	-0.206	1.01	0.64	0.0559 (inactive)	0.408	-4.2 (inactive)	-0.0116 (inactive)	0.272 (inactive)	1.86 (inactive)	1.25	0.296	-0.401	1.07	1.48
C=C(COC)C(=O)CC[C@H](OC(C)=O)c1ccc(OCCO)cc1	0.943	0.0389	-0.267	-0.0148	1.51	1.43	-0.686	1.46	0.777	-0.574 (inactive)	0.632	-3.53 (inactive)	-0.856 (inactive)	2.77 (inactive)	1.69 (inactive)	-0.0693	-0.0675	1.2	0.647	1.85
Nc1cc(Br)ccc1C(=O)O	1.28	0.319	0.5	0.777	0.181	0.372	1.28	-0.0916	0.863	-1.1 (inactive)	0.0415	0.389 (inactive)	0.0538 (inactive)	0.209 (inactive)	-0.929 (inactive)	0.689	-0.0719	0.136	0.474	0.0009
